Results published in PubChem BioAssay.
Activity calls are given as the source filed them.

Key:
[1] = test system: Plasmodium falciparum Sir2 (PF13_0152, Sir2A); test: pfSir2 binders on small-molecule microarrays, primary screen, biochemical, small-molecule microarray, 635 nm fluorescence (AID 1098); settings: small-molecule microarray binding, fluorescence 635 nm; higher = more signal;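 note: score merges spot fluorescence intensity with its signal-to-noise ratio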
[2] = small-molecule microarray binders of probe aDKK1, primary screen, biochemical, biotinylated probe, 635/667 nm fluorescence (AID 1099); settings: higher = more signal;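 note: score merges 667nm spot fluorescence with signal to noise across triplicate slides; reference of the scale not given here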
[3] = small-molecule microarray binders of probe aCHRDL2, primary screen, biochemical, biotinylated probe, 635/667 nm fluorescence (AID 1100); settings: higher = more signal
[4] = splicing luciferase reporter signal modulators, primary screen, spliceosome inhibition project, cell-based, HEK293, splice +/- reporter (AID 1101); settings: luminescence, 24 h, higher = more signal, called active from +8 up or from −8 down;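 note: HEK293 cells carrying a splicing-competent luciferase reporter gene; test concentration not given here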
[5] = target: Fibroblast growth factor 10 (Homo sapiens) (UniProt O15520); test: FGF10 binders on small-molecule microarrays, primary screen, biochemical, small-molecule microarray, 635 nm fluorescence (AID 1102); settings: FGF10 binding, fluorescence 635 nm, higher = more signal
Chain of Fibroblast growth factor 10 (Homo sapiens) (O15520 whole entry, looked up): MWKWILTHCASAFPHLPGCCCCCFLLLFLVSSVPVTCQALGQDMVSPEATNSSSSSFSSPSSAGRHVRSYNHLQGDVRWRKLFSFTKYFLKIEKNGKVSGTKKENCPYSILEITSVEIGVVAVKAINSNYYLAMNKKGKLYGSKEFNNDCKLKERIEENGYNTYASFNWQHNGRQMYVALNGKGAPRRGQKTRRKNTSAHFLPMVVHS

[6] = test system: glycogen synthase kinase-3 (GSK3A per assay name; protocol says GSK3B); test: GSK3 binders on small-molecule microarrays, primary screen, biochemical, small-molecule microarray, 635 nm fluorescence, GSK3A (AID 1103); settings: small-molecule microarray binding, fluorescence 635 nm; higher = more signal; note: the record names both GSK3A and GSK3B
[7] = target: Epidermal growth factor receptor (Homo sapiens) (UniProt P00533); test: EGFR binders on small-molecule microarrays, primary screen, biochemical, small-molecule microarray, 635 nm fluorescence (AID 1104); settings: EGFR binding, higher = more signal;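 note: score merges 667 nm emission intensity with spot signal to noise over triplicate slides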
Chain of Epidermal growth factor receptor (Homo sapiens) (P00533 whole entry, looked up): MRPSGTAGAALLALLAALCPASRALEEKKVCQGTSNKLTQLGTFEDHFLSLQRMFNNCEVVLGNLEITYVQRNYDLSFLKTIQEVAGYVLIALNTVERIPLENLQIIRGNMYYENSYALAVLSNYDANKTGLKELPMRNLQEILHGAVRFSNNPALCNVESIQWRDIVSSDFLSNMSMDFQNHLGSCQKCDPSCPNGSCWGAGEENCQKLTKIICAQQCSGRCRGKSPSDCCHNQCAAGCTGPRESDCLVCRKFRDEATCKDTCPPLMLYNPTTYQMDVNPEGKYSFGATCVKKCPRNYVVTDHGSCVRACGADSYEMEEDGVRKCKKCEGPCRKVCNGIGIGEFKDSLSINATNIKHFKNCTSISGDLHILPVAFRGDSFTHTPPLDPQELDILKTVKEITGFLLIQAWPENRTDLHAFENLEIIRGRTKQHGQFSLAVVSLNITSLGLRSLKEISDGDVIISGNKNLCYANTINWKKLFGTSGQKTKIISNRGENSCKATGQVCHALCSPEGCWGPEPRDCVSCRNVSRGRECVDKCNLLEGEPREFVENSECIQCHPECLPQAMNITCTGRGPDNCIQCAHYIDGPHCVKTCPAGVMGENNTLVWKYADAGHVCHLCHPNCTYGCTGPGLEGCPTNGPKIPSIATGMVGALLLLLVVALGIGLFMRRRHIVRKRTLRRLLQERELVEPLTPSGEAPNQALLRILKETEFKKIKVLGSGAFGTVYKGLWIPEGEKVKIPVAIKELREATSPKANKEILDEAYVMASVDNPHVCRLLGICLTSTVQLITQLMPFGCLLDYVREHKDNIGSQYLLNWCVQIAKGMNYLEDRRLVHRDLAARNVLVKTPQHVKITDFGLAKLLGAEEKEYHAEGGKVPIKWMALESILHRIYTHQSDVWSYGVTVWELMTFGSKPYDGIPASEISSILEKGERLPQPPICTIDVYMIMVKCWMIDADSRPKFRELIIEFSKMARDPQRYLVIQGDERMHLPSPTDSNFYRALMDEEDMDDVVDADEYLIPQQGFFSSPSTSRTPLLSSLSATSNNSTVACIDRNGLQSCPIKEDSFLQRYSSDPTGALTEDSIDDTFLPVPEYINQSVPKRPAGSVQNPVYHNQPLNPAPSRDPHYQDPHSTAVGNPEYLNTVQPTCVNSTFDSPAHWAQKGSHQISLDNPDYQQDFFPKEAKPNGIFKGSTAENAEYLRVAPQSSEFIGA

[8] = target: Follistatin-related protein 3 (Homo sapiens) (UniProt O95633); test: FSTL3 binders on small-molecule microarrays, primary screen, biochemical, small-molecule microarray, 635 nm fluorescence (AID 1105); settings: FSTL3 binding, higher = more signal;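 note: score merges emission near 667 nm and signal to noise per printed spot across three slides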
Chain of Follistatin-related protein 3 (Homo sapiens) (O95633 whole entry, looked up): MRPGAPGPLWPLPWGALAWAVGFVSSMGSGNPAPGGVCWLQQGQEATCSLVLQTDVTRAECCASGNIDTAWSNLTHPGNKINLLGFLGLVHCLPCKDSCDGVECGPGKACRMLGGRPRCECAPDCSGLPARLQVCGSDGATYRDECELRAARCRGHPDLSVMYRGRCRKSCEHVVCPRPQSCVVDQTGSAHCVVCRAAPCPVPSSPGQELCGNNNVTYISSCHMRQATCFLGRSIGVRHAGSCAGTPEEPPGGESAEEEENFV

[9] = target: Dickkopf-related protein 1 (Homo sapiens) (UniProt O94907); test: DKK1 binders on small-molecule microarrays, primary screen, biochemical, small-molecule microarray, 635 nm fluorescence scan (AID 1106); settings: DKK1 binding, higher = more signal;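 note: score merges emission near 667 nm with signal to noise over three replicate slides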
Chain of Dickkopf-related protein 1 (Homo sapiens) (O94907 whole entry, looked up): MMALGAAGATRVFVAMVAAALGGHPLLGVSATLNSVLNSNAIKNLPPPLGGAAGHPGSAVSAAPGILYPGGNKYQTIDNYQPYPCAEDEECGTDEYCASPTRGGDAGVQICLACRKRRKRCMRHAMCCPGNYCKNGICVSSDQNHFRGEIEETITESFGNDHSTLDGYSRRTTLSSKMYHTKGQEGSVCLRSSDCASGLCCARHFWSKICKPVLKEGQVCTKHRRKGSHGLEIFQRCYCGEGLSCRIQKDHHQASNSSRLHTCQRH

[10] = test system: Inhibin beta A chain (activin A); test: INHBA (activin A) binders on microarrays, primary screen, biochemical, small-molecule microarray, 635 nm fluorescence scan (AID 1107); settings: small-molecule microarray binding, higher = more signal;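 note: mouse activin A protein probed at 4.33 µg/mL on printed slides; score merges bound-protein fluorescence near 667 nm with spot signal-to-noise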

SMILES | composite z-score [1] | composite z-score [2] | composite z-score [3] | z-score [4] | composite z-score [5] | composite z-score [6] | composite z-score [7] | composite z-score [8] | composite z-score [9] | composite z-score [10]
COC(=O)[C@@H]1CC[C@@H](C)[C@H](c2ccc(Br)cc2)N1 | 0.644 | -0.013 | -0.0951 | -0.203 (inactive) | -0.0342 | -0.0839 | 0.185 | -0.155 | 0.133 | 0.987
CO[C@@H]1COC(=O)[C@@H](C)NC(=O)CC=C[C@@H](C)[C@H](NS(=O)(=O)c2ccc(C)cc2)COC(=O)[C@H](C)NC(=O)CC=C[C@H]1C | 1.49 | -0.629 | -1.22 | 0.347 (inactive) | 0.611 | 0.625 | 0.57 | 0.661 | 0.822 | 1.4
CCOC(=O)C1=NO[C@@]2(C=C(Br)C3(OCCCO3)[C@H]3O[C@H]32)C1 | 0.984 | -0.042 | 0.521 | 0.0671 (inactive) | 1.07 | 0.827 | 1.13 | 0.842 | 1.66 | 1.59
COC(=O)C1=C(C)N(Cc2ccccc2)[C@]23O[C@](C(=O)OC)(C(=O)N2[C@@H]1c1ccccc1)C(C(=O)OC)=C3C(=O)OC | 1.16 | -0.389 | -0.562 | -2.35 (inactive) | 1.24 | 1.06 | 0.7 | 0.84 | 0.757 | 0.226
CCCNC(=O)OC[C@H]1O[C@H](c2ccccc2)C=C[C@@H]1Oc1ccc(OC)cc1 | -0.361 | -0.377 | -0.396 | -0.0906 (inactive) | 0.0708 | -0.0811 | 0.424 | 0.108 | -0.0332 | -0.339
COCOc1ccc(Br)cc1C(=O)[C@@H]1O[C@H]1c1cccc(OC)c1 | 0.82 | -0.0616 | -0.0631 | -0.455 (inactive) | 0.152 | 0.117 | 0.284 | 0.16 | 0.219 | 0.849
CC(C)=NOC[C@@H](C)[C@H](OCc1ccccc1)C(C)C | -0.229 | -0.0423 | 0.631 | -0.159 (inactive) | -0.822 | -1.06 | -0.602 | -0.664 | -0.355 | 0.927
C[C@@H]1CC[C@H]2C(=O)O[C@@H](Cc3ccccc3)CN2[C@H]1c1ccc(Br)cc1 | 0.666 | 0.14 | -0.246 | -0.387 (inactive) | 0.383 | 0.177 | 0.389 | 0.416 | 0.783 | 0.619
COC(=O)CC=C[C@@H](C)[C@@H](C=NO[C@@H](C)c1cn([C@H](CO)Cc2ccccc2)nn1)NS(=O)(=O)c1ccc(C)cc1 | 1.18 | -0.0838 | -0.668 | -0.83 (inactive) | 0.582 | 0.252 | 0.519 | 0.449 | 0.47 | 0.408
CC[C@@H](c1ccccc1)n1c(=O)n2n(c1=O)[C@H]1[C@H](O)[C@@H]3O[C@@H]3C(=O)[C@H]1CC2 | 1.23 | -0.245 | -0.717 | 0.797 (inactive) | 0.427 | 0.417 | 0.489 | 0.32 | 0.466 | 0.384
CC(CCN1CCCCc2nc(C)c(C)cc21)=NO[C@@H](C)c1cn([C@H](CO)Cc2ccccc2)nn1 | 0.683 | -0.217 | -0.46 | 0.16 (inactive) | 0.0253 | 0.54 | 0.593 | 0.902 | 1.17 | 0.788
O=C1[C@H]2[C@H]3[C@H](O)[C@H](O)CC(=NOCc4ccccc4)[C@@H]3CC[C@H]2C(=O)N1C[C@@H]1CCCO1 | 0.0048 | -0.168 | -0.21 | 0.274 (inactive) | 0.179 | -0.451 | -0.0735 | -0.304 | -0.028 | 0.164
CO[C@@H]1COC(=O)[C@@H](C)COC(=O)[C@@H](C)NC(=O)CC=C[C@@H]1C | 0.155 | -0.351 | -1.08 | -2.29 (inactive) | 1.22 | 0.571 | 0.318 | 1.33 | 1.73 | 0.675
COC(=O)CC=C[C@@H](C)[C@@H](C=NOC(C)CN1CCCc2nc(C)c(C)cc21)OC (stereo not given in full) | 0.465 | -0.0071 | -0.472 | 0.404 (inactive) | 0.407 | 0.522 | 0.538 | 0.406 | 0.866 | -0.0511
CCOC(=O)NN=C1C[C@@H](O)[C@@H](O)[C@@H]2[C@@H]3C(=O)N(C(C)(C)C)C(=O)[C@@H]3CC[C@H]12 | 0.217 | 0.0171 | -0.398 | -0.626 (inactive) | 0.338 | 0.666 | 0.705 | 0.635 | 0.739 | 0.103
O=C1C[C@@H](O)[C@@H](O)[C@@H]2[C@@H]3C(=O)N(C[C@@H]4CCCO4)C(=O)[C@@H]3CC[C@H]12 | 0.379 | -0.273 | -0.577 | 0.32 (inactive) | 0.508 | 0.671 | 0.531 | 0.601 | 0.542 | -0.161
CO[C@H]1COC(=O)CC=C[C@@H](C)[C@H](OC)COC(=O)CCC[C@@H]1C | 0.786 | -0.175 | -0.791 | -1.16 (inactive) | 0.254 | 0.274 | 0.487 | 0.633 | 1.19 | 1.25
CCc1cc2c(nc1CC)CCN(CCC(C)=NO[C@@H](C)c1cn([C@H](CO)Cc3ccccc3)nn1)C2 | 0.6 | -0.102 | 0.0143 | 0.113 (inactive) | -0.122 | -0.32 | 0.253 | 0.474 | 0.436 | 1.29
Cc1cc2c(c(=O)o1)[C@@H](O)[C@H]1O[C@H]1C2=O | 0.338 | -0.145 | -0.699 | -0.533 (inactive) | 0.436 | 0.231 | 0.287 | 0.522 | 0.585 | 0.0545
CC(C)CON=C1C[C@@H](O)[C@@H](O)[C@@H]2[C@@H]3C(=O)N(Cc4ccc5c(c4)OCO5)C(=O)[C@@H]3CC[C@H]12 | 0.191 | -0.222 | -0.608 | 0.31 (inactive) | 1.14 | 0.589 | 0.216 | 0.671 | 0.178 | -0.374
CC1O[C@H]2C3=C(C(=O)[C@@H]4O[C@@H]4[C@H]3O)[C@@H]1C1[C@@H](C)OC=C3[C@H](O)C4O[C@@H]4C(=NOCc4ccccc4)[C@]312 (stereo not given in full) | 0.0395 | -0.129 | -0.326 | -0.469 (inactive) | 0.0791 | -0.14 | 0.191 | -0.3 | 0.155 | 0.121
CO[C@H]1COC(=O)[C@H](C)NC(=O)CC=C[C@@H](C)[C@H](OC)COC(=O)[C@@H](OCc2ccccc2)C=C[C@@H]1C | 0.68 | -0.747 | -1.33 | -0.00187 (inactive) | 0.0389 | 0.362 | 0.475 | 0.492 | 0.834 | 1.34
CCOC(=O)[C@H](Cc1ccccc1)NC(=O)CCC1CC(OC(=O)NCc2ccc3c(c2)OCO3)CC2(CCCC(COC(=O)NCCC(C)C)O2)O1 (stereo not given in full) | 1.21 | -0.197 | -0.287 | 0.0184 (inactive) | 1.12 | 0.18 | -0.0617 | 0.743 | 0.415 | 0.367
COc1ccc(O[C@H]2C=C[C@@H](c3ccccc3)O[C@@H]2CON=C(C)C)cc1 | 1.04 | 0.267 | 0.755 | 1.07 (inactive) | -0.665 | -1.12 | -0.0601 | -0.0815 | -0.292 | 1.42
